Results from PubChem BioAssay (NCATS).
Values joined by “and” are separate entries in the source; they are usually repeats but may differ in a detail not shown here. Equal entries are not always repeated. Records with an inconclusive call do not appear. Entries that show only a call come without a potency. Active and inactive are the calls of the source. Unless noted, calls come from the whole dose curve; as a rule, active = well fitted curve in the direction sought with a large enough effect; inconclusive = small, poorly fitted or top-dose-only effect, or another doubt; inactive = no such curve, though single readings can be large; an effect the other way counts as inactive or inconclusive.

Experiments:
[1] = qHTS for compounds that reverse cellular toxicity of Amyloid beta (A-beta) peptide in yeast: LOPAC Validation Assay (AID 720559)
Method in brief: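 OD600 growth readout after 48 hr at 30 C; A-beta-toxic yeast plus pinned compounds in medium. Normalization: DMSO = negative, equimolar FeCl3 + clioquinol = positive.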

[2] = qHTS for Activators of Parkin Expression: LOPAC Validation Assay (NLuc Reporter) (AID 720572)
Method in brief: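 Neuronal line stably carrying a FLuc/NLuc coincidence reporter under the Parkin promoter, seeded 24 h, then dosed in 7-point series for 24 h at 37 C. NLuc luminescence read after FLuc; normalized to DMSO and positive control (100%).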

[3] = qHTS for Activators of Parkin Expression: LOPAC Validation Assay (FLuc Reporter) (AID 720573)
Method in brief: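 FLuc luminescence read-out from a neuronal line expressing a Parkin-promoter-driven coincidence reporter. Cells treated 24 h at 37 C, 5% CO2 with compounds at 7 concentrations; signal increase normalized to DMSO and positive control.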

[4] = target: T1, Hexokinase-4 (Homo sapiens) + Glucokinase regulatory protein (Homo sapiens) (UniProt P35557+Q14397); assay: qHTS assay for inhibitors of recombinant human GCK-GKRP interaction: Diaphorase-coupled assay (AID 743205)
Method in brief: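 Resorufin fluorescence (525/590 nm), read each minute over 30 min, reports GCK activity coupled via G6PDH and diaphorase. Reaction: 10 nM GST-GCK, 10 nM FLAG-GKRP, 5 mM glucose, 0.4 mM ATP, 0.15 mM NADP+, 0.1 mM resazurin.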

[5] = target: T1, Hexokinase-4 (Homo sapiens) + Glucokinase regulatory protein (Homo sapiens); assay: qHTS assay for inhibitors of recombinant human GCK-GKRP interaction: ADP-Glo assay (AID 743206)
Method in brief: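 GST-GCK and FLAG-GKRP (15 nM each in the dispensed mix, with 2 uM S6P) react with 0.4 mM ATP and 5 mM glucose (final) in Hepes pH 7.6 for 60 min at room temperature. ADP is measured by ADP-Glo luminescence.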

[6] = target: T1, Hexokinase-4 (Homo sapiens) + Glucokinase regulatory protein (Homo sapiens); assay: qHTS assay for inhibitors of recombinant human GCK-GKRP interaction: HTRF assay (AID 743207)
Method in brief: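 HTRF read-out (ex 320 nm; 615/665 nm emission) after 60 min RT equilibration of 5 nM GST-GCK, 5 nM FLAG-GKRP, 2 uM S6P, compound and anti-FLAG/anti-GST detection antibodies; signal normalized between DMSO wells with and without GCK.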

[7] = qHTS Assay for Identifying Gametocytocidal Compounds (AID 743244);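 note: actives lower the fluorescent signal which means gametocytes are killed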; details: P. falciparum 3D7 stage III-V gametocytes, alamarBlue, 72 h; max response: stronger effect = lower value
Method in brief: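 Compounds are pinned into medium, gametocytes (stage III–V, 3D7, 20,000 cells/well) added, and plates held 72 h at 37 °C in 5% CO2. AlamarBlue follows for 24 h before fluorescence reading.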

[8] = qHTS profiling for inhibitors of Plasmodium falciparum (3D7) proliferation (AID 743322);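 note: infected erythrocytes exposed to compound for 72 h before lysis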; details: P. falciparum 3D7 proliferation, at 28.7 µM (top of the series)
Method in brief: (§1)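 Erythrocytes infected with P. falciparum (0.3% parasitemia, 2.5% hematocrit) incubated with compounds 72 h at 37 C, 5% CO2. Lysis with saponin/Triton buffer containing SYBR Green I, overnight at room temperature in the dark; DNA fluorescence (485/535 nm) normalised to 0.29 uM artemisinin and DMSO.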

[9] = qHTS profiling for inhibitors of Plasmodium falciparum (DD2) proliferation (AID 743323; call rule not given here); details: at 28.7 µM (top of the series), lower = more inhibition
Method in brief: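 1536-well qHTS; infected RBCs 0.3% parasitemia/2.5% Hct final; cpd 72 h 37 C 5% CO2; lysis buffer + SYBR Green I, o/n RT dark; FI 485/535; norm. to 0.29 uM artemisinin and DMSO, plate-stack corrected.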

[10] = qHTS profiling for inhibitors of Plasmodium falciparum (HB3) proliferation (AID 743324); details: Plasmodium falciparum HB3 blood-stage proliferation; at 28.7 µM (top of the series)
Method in brief: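 P. falciparum HB3 grown in erythrocytes (0.3% parasitemia, 2.5% hematocrit final) with compound for 72 h at 37 C, 5% CO2. Parasite DNA detected by SYBR Green after saponin/triton lysis overnight; normalized to 0.29 uM artemisinin and DMSO.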

[11] = qHTS profiling of the MIPE4 collection as inhibitors of Plasmodium falciparum (3D7) proliferation (AID 743344; call rule not given here); details: P. falciparum 3D7 in erythrocytes, SYBR Green DNA fluorescence, 72 h; at 28.5 µM (top of the series) unless noted
Method in brief: as §1

[12] = qHTS profiling of the MIPE4 collection as inhibitors of Plasmodium falciparum (DD2) proliferation (Rep 2) (AID 743346; call rule not given here); details: P. falciparum Dd2 in erythrocytes, SYBR Green DNA, 72 h; at 28.5 µM (top of the series) unless noted
Method in brief: as §1

[13] = qHTS profiling of the MIPE4 collection as inhibitors of Plasmodium falciparum (HB3) proliferation (AID 743347; call rule not given here); details: P. falciparum HB3 in erythrocytes, SYBR Green DNA, 72 h; at 28.5 µM (top of the series) unless noted
Method in brief: as §1

[14] = High-throughput drug toxicity screening in the BPDCN cell line Gen2.2 (AID 1224824; call rule not given here;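 note: cells exposed to compounds for 48 h before reading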); details: Gen2.2 BPDCN cells; at 45.8 µM (top of the series) unless noted
Method in brief: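 CellTiter-Glo luminescence after 48 h compound exposure of Gen2.2 cells; percent activity set with DMSO as 100% and bortezomib (9.2 uM final) as 0%. Cells seeded at 500 per well, RPMI + 10% FBS, 37 °C.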

[15] = qHTS assay for small molecule agonists of the antioxidant response element (ARE) signaling pathway measured by Nrf2-dependant transcriptional activity (AID 720636; active = well fitted curve in the direction sought with a large enough effect in the repeat runs; an effect the other way counts as inactive or inconclusive;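 note: HepG2 cells with an ARE-driven luciferase reporter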)
Method in brief: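 First, ARE-luc HepG2 cells attached for 6 hr at 37 C in 1% dialyzed FBS medium. Next, compound or DMSO was added and incubated 16 hr. Finally, ONE-Glo reagent was added and luminescence measured after 30 min.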

[16] = qHTS assay for small molecule antagonists of the retinoid-related orphan receptor gamma (ROR-gamma) signaling pathway - cell viability counter screen (AID 720652; active = well fitted curve in the direction sought with a large enough effect in the repeat runs; an effect the other way counts as inactive or inconclusive;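 note: CHO reporter cells with doxycycline-induced ROR-gamma expression; compound exposure lasted 16 hr before ATP read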)
Method in brief: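 CHO cells carrying TET-inducible ROR and RORE-luciferase reporter, plated 5 hr, then dosed with compound plus doxycycline. After 16 hr at 37 C, viability read as intracellular ATP by CellTiter-Glo luminescence.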

[17] = qHTS assay for small molecule agonists of the antioxidant response element (ARE) signaling pathway measured by Nrf2-dependant transcriptional activity - cell viability counter screen (AID 720653; active = well fitted curve in the direction sought with a large enough effect in the repeat runs; an effect the other way counts as inactive or inconclusive; note: potency is the fitted concentration of half-maximal effect); details: ARE-bla HepG2 viability, CellTiter-Glo ATP luminescence, 16 h; max response: stronger effect = lower value
Method in brief: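 ARE-bla HepG2 cells (2,000/well) rested 5 hrs at 37C/5% CO2, then exposed to compounds in DMSO for 16 hrs. Viability was read in the same wells as intracellular ATP by luminescence, 30 min at room temperature after reagent addition.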

[18] = qHTS assay for cell viability of HEK293 cells (AID 743288); details: ATP luminescence (CellTiter-Glo), 18 h; max response: stronger effect = lower value; note: nearly all actives have a fitted effect of over 50% in size
Method in brief: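 Environmental chemicals tested in qHTS format against parental HEK293 cells; 18 h treatment, 37 C; read-out ATP luminescence (CellTiter-Glo), 30 min RT development.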

[19] = qHTS assay for cell viability of the p53RE-bla HCT-116 cell line (AID 743292); note: nearly all actives have a fitted effect of over 55% in size; note: potency is the fitted concentration of half-maximal effect
Method in brief: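 Quantitative high-throughput format: compounds in DMSO were pinned onto p53RE-bla HCT-116 cells (4,000/well) and incubated 16 h at 37 C. Total intracellular ATP, read by CellTiter-Glo luminescence, reflects viable cell number.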

[20] = qHTS profiling of the MIPE4 collection as inhibitors of Plasmodium falciparum (DD2) proliferation (AID 743345; call rule not given here); details: P. falciparum Dd2 in erythrocytes, SYBR Green DNA, 72 h; at 28.5 µM (top of the series) unless noted
Method in brief: as §1

T1 sequence (P35557 whole entry, looked up): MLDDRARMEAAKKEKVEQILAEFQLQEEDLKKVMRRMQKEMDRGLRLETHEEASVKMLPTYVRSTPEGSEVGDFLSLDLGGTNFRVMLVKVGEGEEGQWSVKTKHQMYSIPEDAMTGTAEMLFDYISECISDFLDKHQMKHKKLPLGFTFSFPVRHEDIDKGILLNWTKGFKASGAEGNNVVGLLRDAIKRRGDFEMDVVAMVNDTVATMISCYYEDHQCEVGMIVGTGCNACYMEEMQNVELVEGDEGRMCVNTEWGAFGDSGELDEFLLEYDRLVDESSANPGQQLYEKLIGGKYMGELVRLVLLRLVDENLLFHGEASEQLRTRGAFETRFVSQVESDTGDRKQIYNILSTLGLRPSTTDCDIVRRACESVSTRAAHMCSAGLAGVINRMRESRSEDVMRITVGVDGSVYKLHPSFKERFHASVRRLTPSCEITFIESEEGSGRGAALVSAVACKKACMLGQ
T1 sequence (Q14397 whole entry, looked up): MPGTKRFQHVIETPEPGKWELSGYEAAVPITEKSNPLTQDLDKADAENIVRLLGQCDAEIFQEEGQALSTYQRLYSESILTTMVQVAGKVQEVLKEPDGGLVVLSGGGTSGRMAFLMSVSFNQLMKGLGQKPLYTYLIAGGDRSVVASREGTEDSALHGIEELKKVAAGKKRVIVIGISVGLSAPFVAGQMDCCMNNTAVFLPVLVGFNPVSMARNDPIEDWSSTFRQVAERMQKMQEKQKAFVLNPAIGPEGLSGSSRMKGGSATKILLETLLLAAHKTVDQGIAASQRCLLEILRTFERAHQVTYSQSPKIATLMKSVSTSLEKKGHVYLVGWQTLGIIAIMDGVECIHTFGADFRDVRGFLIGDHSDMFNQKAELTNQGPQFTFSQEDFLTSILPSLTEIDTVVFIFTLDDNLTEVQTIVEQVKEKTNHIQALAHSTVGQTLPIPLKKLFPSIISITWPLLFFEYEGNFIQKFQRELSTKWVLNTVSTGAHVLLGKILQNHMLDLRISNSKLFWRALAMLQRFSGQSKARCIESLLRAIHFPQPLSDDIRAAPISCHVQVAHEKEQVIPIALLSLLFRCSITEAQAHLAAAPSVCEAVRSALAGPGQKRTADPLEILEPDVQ

With `C[C@H]1c2cccc(O)c2C(O)=C2C(=O)[C@]3(O)C(O)=C(C(N)=O)C(=O)[C@@H](N(C)C)[C@@H]3[C@@H](O)[C@@H]21` the outcome [1] was “inactive”, the outcome [2] was “inactive” and the Potency [3] was “inactive”. For the same molecule, the Potency [4] was “inactive”, the Potency [5] was “inactive” and the Potency [6] was “inactive”. For the same molecule, the max response [7] was 18.1% (inactive), the remaining parasite growth % (stronger effect = lower value) [8] was 16.9% and the activity, percent of control [9] was 12.8%. The remaining proliferation (% of control), lower = more inhibition [10] was 15.7%, the parasite growth, % of DMSO control [11] was 6.81% and the parasite growth, % of control (lower = inhibition) [12] was 14.3%. For the same molecule, the growth, % of control [13] was 12.4% and the cell viability, % of control (lower = more cytotoxic) [14] was 12.3%.
With `NS(=O)(=O)c1cc2c(cc1Cl)NCNS2(=O)=O` the outcome [1] was “inactive”, the outcome [2] was “inactive” and the Potency [3] was “inactive”. The outcome [15] was “inactive”, the Potency [16] was “inactive” and the max response [17] was 0.152% (inactive) and 15.5% (inactive). The Potency [5] was “inactive”, the Potency [6] was “inactive” and the max response [7] was 6.34% (inactive) and 16.2% (inactive). For the same molecule, the max response [18] was -3.61% (inactive) and 2.79% (inactive), the Potency [19] was “inactive” and the parasite growth, % of DMSO control [11] was 53.2%. The parasite growth remaining, % of DMSO control (lower = more inhibition) [20] was 53.5%, the parasite growth, % of control (lower = inhibition) [12] was 39.6% and the growth, % of control [13] was 40.8%. It also gave a cell viability, % of control (lower = more cytotoxic) [14] of 159%.
In the case of `CCOC(=O)c1ncn2c1CN(C)C(=O)c1cc(F)ccc1-2`, the outcome [1] is reported as “inactive”, the outcome [2] is reported as “inactive” and the Potency [3] is reported as “inactive”. The Potency [4] was “inactive”, the Potency [5] was “inactive” and the Potency [6] was “inactive”. For the same molecule, the max response [7] was 2.86% (inactive) and 37.5% (inactive) and the cell viability, % of control (lower = more cytotoxic) [14] was 100%.
With `O=C(CCCN1CCC(O)(c2ccc(Cl)cc2)CC1)c1ccc(F)cc1` the outcome [1] was “inactive”, the outcome [2] was “inactive” and the Potency [3] was “inactive”. For the same molecule, the outcome [15] was “inactive”, the max response [17] was -9.04% (inactive) and the max response [18] was -20.6% (inactive). For the same molecule, the Potency [19] was “inactive” and the cell viability, % of control (lower = more cytotoxic) [14] was 58.3%.
In the case of `CN(Cc1cnc2nc(N)nc(N)c2n1)c1ccc(C(=O)N[C@@H](CCC(=O)O)C(=O)O)cc1`, the outcome [1] is reported as “inactive”, the outcome [2] is reported as “inactive” and the Potency [3] is reported as “inactive”. For the same molecule, the outcome [15] was “inactive”, the Potency [17] was 44.7 nM (active) and the Potency [5] was “inactive”. For the same molecule, the Potency [6] was “inactive”, the max response [7] was -2.41% (inactive) and 9.8% (inactive) and the Potency [19] was 282 nM (active). It also gave a parasite growth, % of DMSO control [11] of 8.82%, a parasite growth remaining, % of DMSO control (lower = more inhibition) [20] of 7.1% and a parasite growth, % of control (lower = inhibition) [12] of 8.39%. The growth, % of control [13] was 19.5% and the cell viability, % of control (lower = more cytotoxic) [14] was 70%.
With `CC(C)Cc1ccc(C(C)C(=O)O)cc1` (stereo not given) the outcome [1] was “inactive”, the outcome [2] was “inactive” and the Potency [3] was “inactive”. For the same molecule, the outcome [15] was “inactive”, the max response [17] was 3.8% (inactive) and the Potency [5] was “inactive”. The Potency [6] was “inactive”, the max response [7] was 19.9% (inactive) and 9.6% (inactive) and the max response [18] was -10% (inactive). The Potency [19] was “inactive”, the parasite growth, % of DMSO control [11] was 112% [at 9.64 µM] and the parasite growth, % of control (lower = inhibition) [12] was 162% [at 9.64 µM]. The growth, % of control [13] was 94.2% [at 9.64 µM] and the cell viability, % of control (lower = more cytotoxic) [14] was 116% [at 23.2 µM].
With `O=C(c1ccc(OCCN2CCCCC2)cc1)c1c(-c2ccc(O)cc2)sc2cc(O)ccc12` the outcome [1] was “inactive”, the outcome [2] was “inactive” and the Potency [3] was “inactive”. For the same molecule, the outcome [15] was “inactive”, the Potency [4] was “inactive” and the Potency [5] was “inactive”. The Potency [6] was “inactive”, the parasite growth, % of DMSO control [11] was 7.18% and the parasite growth remaining, % of DMSO control (lower = more inhibition) [20] was 32.9%. For the same molecule, the parasite growth, % of control (lower = inhibition) [12] was 20.8%, the growth, % of control [13] was 9.13% and the cell viability, % of control (lower = more cytotoxic) [14] was 67.1%.
In the case of `CN(C)C(=O)C(CCN1CCC(O)(c2ccc(Cl)cc2)CC1)(c1ccccc1)c1ccccc1`, the outcome [1] is reported as “inactive”, the outcome [2] is reported as “inactive” and the Potency [3] is reported as “inactive”. For the same molecule, the cell viability, % of control (lower = more cytotoxic) [14] was 71%.
